ATG4B inh: blocks human ATG4B protease cleavage of LC3 substrate | Q9Y4P1 | ATG4B cleavage of LC3-PLA2, NBD-HPC fluorescence, 1 h | inhibition, % at 8.33 µM | hit rate 0.51% among 340,000 | AID 504462; in the data active = inhibition above about 40%
Target sequence (Q9Y4P1 whole entry, looked up): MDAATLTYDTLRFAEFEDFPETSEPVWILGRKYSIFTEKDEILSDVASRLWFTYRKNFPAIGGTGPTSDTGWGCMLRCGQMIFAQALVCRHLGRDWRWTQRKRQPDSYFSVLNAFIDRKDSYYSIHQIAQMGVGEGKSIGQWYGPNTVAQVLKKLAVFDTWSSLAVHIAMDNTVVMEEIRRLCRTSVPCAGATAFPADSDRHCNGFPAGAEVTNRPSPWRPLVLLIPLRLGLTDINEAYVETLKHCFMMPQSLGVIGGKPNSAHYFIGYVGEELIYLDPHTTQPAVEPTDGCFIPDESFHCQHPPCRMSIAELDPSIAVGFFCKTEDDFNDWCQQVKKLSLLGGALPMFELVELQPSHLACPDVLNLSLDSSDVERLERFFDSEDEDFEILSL
SKN-1 inh: blocks SKN-1 activity in C. elegans; inhibition, % at 21.8 µM; C. elegans VP596 Pgst-4::GFP/RFP ratio, acrylamide-induced, 24 h; hit rate 0.49% among 360,000; AID 624304;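 active = interference check ratio from 0.5 to 1.5 plus GFP to RFP signal ratio inhibition reaching or exceeding a fixed threshold, cut at about 30% in these data, passing the limit was not always enough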
CHRM1 antagonist: human CHRM1 antagonism. P11229. CHO-K1 hM1, Fluo-8 calcium fluorescence, ACh EC80 antagonist. inhibition, % at 3 µM. hit rate 1.3% among 360,000. AID 588852;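 active = percent inhibition above its own plate's cutoff, namely the mean of that plate's compound wells plus 3 SD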;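 note: peak over basal fluorescence ratio during 140 s after agonist addition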
M1 PAM: potentiates human M1 receptor response to acetylcholine; CHO-K1 hM1, Fluo-8 calcium fluorescence, ACh EC20; 0% = ACh EC20, 100% = maximal ACh; AID 588819; activation, % at 3 µM; hit rate 0.088% among 360,000; P11229; in the data active = activation above about 19%, passing the limit was not always enough
Myeloid diff MLP: myeloid differentiation induction; calls only at 10 µM; ER-HoxA9 myeloid progenitors, lysozyme-GFP differentiation, flow cytometry; hit rate 1% among 360,000; AID 624256;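 active = normalized GFP-positive differentiation at or above the plate's own cutoff, the solvent-only control mean plus 3 SD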;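 note: cells exposed to compound for four days before flow analysis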
CHRM1 agonist: agonists of human M1 muscarinic receptor. AID 588814. P11229. activation, % at 3 µM. CHO-K1 hM1, Fluo-8 calcium fluorescence, agonist mode; 0% DMSO, 100% acetylcholine EC100. hit rate 0.33% among 360,000;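 active = activation above the run's mean compound activation plus 3 SD, cut at about 16% in these data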;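 note: peak over basal fluorescence ratio within a 140 s kinetic read after compound addition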
Numbers stand for hits. Most compounds without a hit are left out; they make up all but 3.5% or so of the library.

Results for COc1cccc(CNC(=O)C2CCN(S(=O)(=O)c3ccc4c(c3)CCC(=O)N4)CC2)c1 ?
ATG4B inh: inactive; SKN-1 inh: inactive; CHRM1 antagonist: inactive; M1 PAM: inactive; Myeloid diff MLP: inactive; CHRM1 agonist: inactive

What do the screens show for `CN(CC(=O)Nc1ccc(Cl)c(Cl)c1)CC(=O)N1CCCCCC1`?
SKN-1 inh: inactive; CHRM1 antagonist: 70.6; M1 PAM: inactive; Myeloid diff MLP: inactive; CHRM1 agonist: inactive

What do the screens show for `CCOc1cc(C=NN2CCCCCC2)ccc1O`?
ATG4B inh: inactive; SKN-1 inh: inactive; CHRM1 antagonist: inactive; M1 PAM: inactive; Myeloid diff MLP: inactive; CHRM1 agonist: inactive

Results for CN(Cc1ccccc1)S(=O)(=O)c1ccc(NS(=O)(=O)Cc2ccccc2)cc1 ?
ATG4B inh: inactive; SKN-1 inh: inactive; CHRM1 antagonist: 29.8; M1 PAM: inactive; Myeloid diff MLP: inactive; CHRM1 agonist: inactive

How did CN(C)c1ccc(CNC(=O)C2CCN(S(=O)(=O)c3ccc4c(c3)CCCC(=O)N4)CC2)cc1 do in these assays?
ATG4B inh: inactive; SKN-1 inh: inactive; CHRM1 antagonist: inactive; M1 PAM: inactive; Myeloid diff MLP: active; CHRM1 agonist: inactive

What do the screens show for `Cc1ccc(OCC(=O)NNC(=S)NC(=O)c2cccs2)c(C)c1`?
ATG4B inh: inactive; SKN-1 inh: inactive; CHRM1 antagonist: inactive; M1 PAM: inactive; Myeloid diff MLP: inactive; CHRM1 agonist: inactive

What do the screens show for `CC(C)(C)c1nnc(N/N=C/c2cc(Br)ccc2O)n(N)c1=O`?
ATG4B inh: inactive; SKN-1 inh: inactive; CHRM1 antagonist: 35; M1 PAM: inactive; Myeloid diff MLP: inconclusive; CHRM1 agonist: inactive

What do the screens show for `CCc1ccc2c(c1)C(=O)C(=O)N2CCS(=O)(=O)c1ccccc1`?
ATG4B inh: inactive; SKN-1 inh: inactive; CHRM1 antagonist: inactive; M1 PAM: inactive; Myeloid diff MLP: inactive; CHRM1 agonist: inactive

Results for c1ccc2c(c1)NC(c1ccncc1)n1c-2nc2ccccc21 (stereo not given) ?
ATG4B inh: inactive; SKN-1 inh: 33.7; CHRM1 antagonist: inactive; M1 PAM: inactive; Myeloid diff MLP: inactive; CHRM1 agonist: inactive

Results for COc1ccc(CCC(=O)OCC(=O)c2c(N)n(CC(C)C)c(=O)n(C)c2=O)cc1 ?
ATG4B inh: inactive; SKN-1 inh: inactive; CHRM1 antagonist: 32.3; M1 PAM: inactive; Myeloid diff MLP: inactive; CHRM1 agonist: inactive

How did CC(C)CCC(CCN1CCOCC1)c1ccc2c(c1)OCO2 (stereo not given) do in these assays?
ATG4B inh: inactive; SKN-1 inh: inactive; CHRM1 antagonist: inactive; M1 PAM: inactive; Myeloid diff MLP: inactive; CHRM1 agonist: inactive

What do the screens show for `COc1ccc(-c2ccc3c(c2)S(=O)(=O)c2cccc(C(=O)N4CCN(C5CCCCC5)CC4)c2C3=O)cc1OC`?
ATG4B inh: inactive; SKN-1 inh: inactive; CHRM1 antagonist: inactive; M1 PAM: inactive; Myeloid diff MLP: active; CHRM1 agonist: inactive

What do the screens show for `Cc1ccc(C(=O)CSc2nc(-c3ccccc3)ccc2C#N)cc1`?
ATG4B inh: inactive; SKN-1 inh: inactive; CHRM1 antagonist: inactive; M1 PAM: inactive; Myeloid diff MLP: active; CHRM1 agonist: inactive

Results for Cc1[nH]c2c(Cl)cccc2c(=O)c1CN1CCCC1 ?
ATG4B inh: inactive; SKN-1 inh: inactive; CHRM1 antagonist: inactive; M1 PAM: inactive; Myeloid diff MLP: inactive; CHRM1 agonist: inactive

Results for N#Cc1ccc(-c2nc3c4ccccc4ccn3c2Cc2ccccc2C(F)(F)F)cc1 ?
SKN-1 inh: 41.7; CHRM1 antagonist: inactive; M1 PAM: inactive; Myeloid diff MLP: inactive; CHRM1 agonist: inactive

What do the screens show for `COCCNC(=O)C[C@@H]1C[C@H]2c3cc(NC(=O)Nc4ccc(F)cc4)ccc3O[C@H]2[C@H](CO)O1`?
SKN-1 inh: inactive; CHRM1 antagonist: inactive; M1 PAM: inactive; Myeloid diff MLP: inactive; CHRM1 agonist: inactive

Results for COc1cccc(CN(CC(=O)NCc2ccccc2)S(=O)(=O)CCl)c1 ?
ATG4B inh: inactive; SKN-1 inh: inactive; CHRM1 antagonist: inactive; M1 PAM: inactive; Myeloid diff MLP: inactive; CHRM1 agonist: inactive

How did COc1nc(-c2ccccc2)ccc1-c1noc(-c2ccco2)n1 do in these assays?
ATG4B inh: inactive; SKN-1 inh: 63.3; CHRM1 antagonist: inactive; M1 PAM: inactive; Myeloid diff MLP: inactive; CHRM1 agonist: inactive

Results for CCC[C@@H](CN1CCC[C@H]1CN1C(N)=NC[C@@H]1Cc1ccccc1)N1C[C@@H](Cc2ccccc2)N(CCc2ccc(Cl)c(Cl)c2)C1=N ?
ATG4B inh: inactive; SKN-1 inh: inactive; CHRM1 antagonist: inactive; M1 PAM: inactive; Myeloid diff MLP: inactive; CHRM1 agonist: inactive

How did Cc1cc(NC2CCCCC2)nc(NCc2ccccc2)n1 do in these assays?
ATG4B inh: inactive; SKN-1 inh: inactive; CHRM1 antagonist: 35.4; M1 PAM: inactive; Myeloid diff MLP: inactive; CHRM1 agonist: inactive

What do the screens show for `Cc1ccc(Cc2c(C)nc3nc(SCC(=O)NCCCN4CCCCC4)nn3c2C)cc1`?
ATG4B inh: inactive; SKN-1 inh: inactive; CHRM1 antagonist: 26.4; M1 PAM: inactive; Myeloid diff MLP: inactive; CHRM1 agonist: inactive

How did C[C@@H]1CN([C@@H](C)CO)C(=O)CCCn2nncc2CO[C@H]1CN(C)S(=O)(=O)c1ccccc1C#N do in these assays?
SKN-1 inh: inactive; CHRM1 antagonist: inactive; M1 PAM: inactive; Myeloid diff MLP: inactive; CHRM1 agonist: inactive

Results for CCN(CC)c1ccc(C2C(C(=O)OC)=C(C)NC(C)=C2C(=O)OC)cc1 ?
ATG4B inh: inactive; SKN-1 inh: inactive; CHRM1 antagonist: 37.3; M1 PAM: inactive; Myeloid diff MLP: inactive; CHRM1 agonist: inactive

How did COc1ccc(NC(=O)C[C@@H]2C(=O)N(c3ccc(OC)cc3)CC2(C)C)cc1 do in these assays?
SKN-1 inh: inactive; CHRM1 antagonist: inactive; M1 PAM: inactive; Myeloid diff MLP: inconclusive; CHRM1 agonist: inactive

Results for C=CCSc1nnc(N2C(=O)C(O)=C(C(=O)c3ccco3)C2c2ccccc2F)s1 (stereo not given) ?
ATG4B inh: inactive; SKN-1 inh: inactive; CHRM1 antagonist: inactive; M1 PAM: inactive; Myeloid diff MLP: active; CHRM1 agonist: inactive

What do the screens show for `CC(C)Oc1ccccc1OCCN(C)C`?
ATG4B inh: inactive; SKN-1 inh: inactive; CHRM1 antagonist: inactive; M1 PAM: inactive; Myeloid diff MLP: inactive; CHRM1 agonist: inactive

How did O=C1CCC(c2ccccc2)(C2CCN(Cc3ccccc3)CC2)C(=O)N1 (stereo not given) do in these assays?
ATG4B inh: inactive; SKN-1 inh: inactive; CHRM1 antagonist: 98; M1 PAM: inactive; Myeloid diff MLP: inactive; CHRM1 agonist: inactive

How did CCCCNc1c(-c2ccc(OC)c(Sc3ccc(OC)cc3)c2)nc2cnccn12 do in these assays?
ATG4B inh: inactive; SKN-1 inh: inactive; CHRM1 antagonist: inactive; M1 PAM: inactive; Myeloid diff MLP: inactive; CHRM1 agonist: inactive

Results for O=S(=O)(CCNCCc1ccccc1)NC1CCCCC1 ?
ATG4B inh: inactive; SKN-1 inh: inactive; CHRM1 antagonist: inactive; M1 PAM: inactive; Myeloid diff MLP: inactive; CHRM1 agonist: inactive

High-throughput results from PubChem BioAssay.
